Experimental findings from PubChem BioAssay (NCI) are described below.

Each structure is given as a SMILES string. The panel holds about 83,000 compounds, 20% with a hit somewhere; the sample as a whole holds those more often.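 96-well plates, one dose, 48 hours. Percent growth reported; active if below 10.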 A number with no mark means an inactive call. The source made the active and inactive calls.

The test system of this experiment is HCC-2998 colon. The experiment can be described thus: NCI-60 one-dose screen, 48 h (100 = growth as untreated, 0 = no growth, -100 = all killed). To be noted: 10 µM unless noted.
With `Cc1nn(-c2ccccc2)c(Cl)c1/C=C(/NC(=O)c1ccccc1)c1nc2ccccc2[nH]1`, the growth is 131%.

For `Cc1ccc(-c2c(-c3ccccc3)c(=O)oc3ccc(C)cc23)cc1`, the growth is 90.5%.

For the molecule `CC1(c2ccccc2)NC(=O)N(NC(=O)CSc2nc(-c3cccs3)nc3ccccc23)C1=O` (stereo not drawn), the growth was 98.4%.

In the case of `C(=N\Nc1ncc(-c2cc3cc4c(cc3o2)OCO4)s1)/c1ccco1`, the growth was 62.7%.

For the molecule `O=C1/C(=C\c2cccnc2)SC(=S)N1CCc1ccc(O)cc1`, the growth was 72.1%.

For the molecule `CC1(C)CC[C@]2(C(=O)N3CCOCC3)CC[C@]3(C)C(=CC[C@@H]4[C@@]5(C)CC[C@H](OC(=O)c6cccnc6)C(C)(C)[C@@H]5CC[C@]43C)[C@@H]2C1`, the growth is 58.7%.

In the case of `COC(=O)[C@]12CC[C@@H](C)[C@H](C)[C@@H]1C1=CC[C@@H]3[C@@]4(C)C(C=O)=C[C@@](C)(COC(=O)c5ccco5)[C@@H]4C(=O)C[C@@]3(C)[C@]1(C)CC2`, the growth is 38.9%.

Turning to `O=C(COc1ccc(/C=C2\Oc3ccccc3C2=O)cc1)Nc1nc2c(s1)CCCC2`, the growth was 99.6%.

Turning to `Cn1cc(-c2csc(-c3ccccc3)n2)c2cccnc21`, the growth is -79.3% [100 µM] (active).

Regarding `CCOP(=O)(OCC)C1CP(=O)(c2ccccc2)CC(C)=C1Cl` (stereo not drawn), the growth is 102%.

For the molecule `S=C(Cc1ccc2c(c1)CCCC2)N1CCOCC1`, the growth was 98%.

Consider `CN1C(=O)N(C)C2C1NN=c1s/c(=C\c3ccccc3)c(=O)n12` (stereo not drawn), for which the growth was 82.5%.

For the molecule `Cc1ccc(C(=O)CSc2nc(-c3ccc(Br)cc3)c(C#N)c(=O)[nH]2)cc1`, the growth is 101%.

Consider `O=C1N=c2cc3c(cc2=C/C1=C/c1sc(=S)n(CCc2ccc(O)cc2)c1O)OCCO3`, for which the growth is 29.4%.

As to `COc1ccc(CN2C(=O)C(Cl)=C(Nc3cccc(C(F)(F)F)c3)C2=O)cc1`, the growth is 53.2%.

For `O=C1C=C[C@]2(C[C@@H](c3cccc(C(F)(F)F)c3)O[C@@H](c3cccc(C(F)(F)F)c3)O2)O1`, the growth is 18%.

For the molecule `Clc1cc(Cl)cc(Nc2ccc3cc(OCCCN4CCOCC4)ccc3n2)c1`, the growth was -17.6% (active).

For the molecule `CC(=O)OC1CCC2(C)C(=CC3C4CCC(=O)C4(C)CCC32)C1` (stereo not drawn), the growth was 102%.

As for `COc1cc(C2NC(=O)c3ccccc3N2)ccc1OCCCCCOc1c(OC)cc(C2=NOC(c3cc(OC)c(OC)c(OC)c3)C2)cc1OC` (stereo not drawn), the growth is 80.5%.

As for `O=C(N/N=C/c1ccncc1)c1ccc(C(F)(F)F)nc1Nc1cccc(C(F)(F)F)c1`, the growth was -40.3% (active).

With `C[C@@]1(CCC#N)[C@H]2CC[C@@H]3[C@H]4[C@H](C(=O)/C=C/c5cccnc5)CC[C@]4(C#N)CC[C@@]3(C)[C@]2(C)CC[C@H]1C(=O)/C=C/c1cccnc1`, the growth was 105%.

On to `Cc1ccc(NCCN(C)C)c2c(=O)c3ccccc3sc12`, for which the growth is -16.2% (active).

For `COc1ccccc1NC(=O)N/C(N)=N/c1nc2ccccc2s1`, the growth is 28.6%.

In the case of `COC(=O)CCC1=C(C)C2=NC1=CC1=NC(=CC3=NC(=Cc4[nH]c(/c(=C(/C)O)c4C)=C2)C(C(C)=O)=C3C)C(C)=C1CCC(=O)OC`, the growth is 104%.

For `Oc1ccc(CN2CCC(N3CCOCC3)CC2)c2cccnc12`, the growth is 51.5%.

For the molecule `C#Cc1cccc(NC(=O)c2ccc(NC(=O)CCl)cc2)c1`, the growth is 92.8% [8.25 µM].

In the case of `Cc1c(C(=O)NC(Cc2ccccc2)C(O)C(=O)NCc2ccc(F)cc2)[nH]c2ccccc2c1=O` (stereo not drawn), the growth is 118%.

For `Cc1ccc2nc(NC(=O)CSc3nc(Nc4ccc([N+](=O)[O-])cc4)c(C#N)c(-c4ccccc4)n3)sc2c1`, the growth was 102%.

`CCN1C(=O)N(CC)C2Nn3c(s/c(=C4\C(=O)N(C)c5ccccc54)c3=O)=NC21` (stereo not drawn): the growth was 88.6%.

In the case of `C=CCSc1nc2ccccc2cc1/C=N/O`, the growth was 93.9%.

On to `C=C(C)[C@@H]1CC[C@]2(C)[C@H](CC=C3[C@@H]4CC(C)(C)CC[C@]4(C(N)=O)CC[C@]32C)[C@@]1(C)CCC#N`, for which the growth was 44.7%.

Take `CCOC(=O)C/C(C)=N\NC(=O)c1ccncc1`: the growth is 98.7%.

Regarding `O=C(/C=C/c1ccc(Cl)nc1)c1ccc(Cl)cc1Cl`, the growth is 114%.

Consider `COC(=O)[C@]12CC[C@@H](C)[C@H](C)[C@@H]1C1=CC[C@@H]3[C@@]4(C)C(C=O)=C[C@@](C)(COC(=O)c5ccco5)C4=CC[C@@]3(C)[C@]1(C)CC2`, for which the growth is -7.04% (active).

In the case of `CC(C)(C)C(CCc1ccc(Cl)cc1)N1CCN(C2CCCCC2)CC1` (stereo not drawn), the growth was 27%.

As to `O=C(Nc1ccc(-n2cc(-c3ccncc3)c(-c3ccc(Cl)c(O)c3)n2)cc1)N1CCOCC1`, the growth is 109%.

On to `COc1nc(N(C)O)nc(N(C)O)n1`, for which the growth is 9.13% (active).

`O=c1[nH]ccc2nc(N3CCC(O)CC3)nc(Nc3ccc(N4CCOCC4)cc3)c12`: the growth is 80.3%.
